Data on 39 molecules can be found in PubChem BioAssay AID624331 (National Center for Advancing Translational Sciences (NCATS), 2012).

Results filed as inconclusive are left out. Calls of active or inactive are those of the source. Calls follow the shape of the dose curve; as a rule, active = well fitted activation curve with a large enough effect; inconclusive = small, poorly fitted or top-dose-only effect; inactive = no such curve, though single readings can be large or run the other way.
Potency is read from the fitted curve at half-maximal effect.

The nature of this experiment: qHTS assay for re-activators of p53 using a Luc reporter: Hit Validation with no p53 Expressed. As to activity change, positive = activation: 0% is about no effect. The note with it: p53-null cells, luciferase reporter counter-screen; series mostly up to 46.1 µM; activity change, positive = activation: at the top concentration. An outline of the steps:
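Counter-screen of primary hits in a cell line not transfected with p53, in Opti-MEM with 10% FBS; compounds at several concentrations (10 mM stock, 1:5; top 46.1 µM in well), 24 h at 37 deg C, 5% CO2. Luminescence read after 10 min with Amplite reagent.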
Take `S=c1[nH]nc(-c2ccco2)n1Cc1ccccc1`: the “activity change, positive = activation” value is 37.8% (inactive).
Same read-out and setting: with `COc1cc(NC(=O)CSCc2ccc(Cl)cc2)c(C(=O)O)cc1OC` the figure was -44% (inactive).
Still for that read-out and setting: with `Cc1csc(NC(=O)/C=C/c2ccco2)n1` the figure was 21.2% (inactive); with `CCc1cc2c(=O)c(-c3ccc4c(c3)OCCO4)coc2cc1OS(C)(=O)=O`, 59.3% (inactive).
The same measure, in the same setting: with `Cn1cc(Cl)c(C(=O)Nc2nc3ccccc3s2)n1` the figure was 36.7% (inactive); with `CC(=O)N(C)c1ccc(NC(=O)CCN2C(=O)c3ccccc3C2=O)cc1`, -23.3% (inactive).
As to `Cc1cccc(Nc2cc(=O)[nH]c(=O)[nH]2)c1C`, the “activity change, positive = activation” value is -22.6% (inactive).
For the molecule `CCCCn1c(/C=N/Nc2nc3ccccc3[nH]2)nc2ccccc21`, the “activity change, positive = activation” value is 87% (inactive).
Consider `CC(=O)c1ccc(N2Cc3ccccc3C2=NC(=O)c2cccs2)cc1`, for which the Potency was 10.3 µM (active).
Turning to `O=C(Cc1ccccc1)NCc1ccc(F)cc1`, the “activity change, positive = activation” value is 13.7% (inactive).
With `CCCN1C(=O)SC(CC(=O)Nc2ccccc2C)C1=O` (centres undefined), the “activity change, positive = activation” value was 29.6% (inactive).
The same measure, in the same setting: with `CC(C)C(=O)NC(c1cccs1)c1cc([N+](=O)[O-])c2cccnc2c1O` (centres undefined) the figure was -6.46% (inactive); with `COc1ccc(-n2nc([N+](=O)[O-])c(=NCc3ccco3)n2O)cc1`, 7.46% (inactive).
On to `CCOC(=O)c1ccc2ncc(C(=O)OCC)c(NCc3ccco3)c2c1`, for which the “activity change, positive = activation” value is -11.3% (inactive).
On to `Cc1cc(C)c2nc(NNC(=O)c3ccc(S(=O)(=O)N4CCc5ccccc5C4)cc3)sc2c1`, for which the “activity change, positive = activation” value is 68.3% (inactive).
As for `C=CCOc1c(Br)cc(CNCCCN2CCOCC2)cc1OC`, the “activity change, positive = activation” value is -42.5% (inactive).
The same measure, in the same setting: in the case of `Cc1ccc2cc3c(N)c(C(=O)N4CCOCC4)sc3nc2c1` it was 61.4% (inactive); in that of `CCOc1cc(S(=O)(=O)NC2CCCCCC2)ccc1F`, 35.2% (inactive).
`COc1ccccc1/C=C/C(=O)Nc1ccc2c(c1)CCC2`: the Potency is 2.91 µM (active).
The same measure, in the same setting: in the case of `N#C/C(=C\c1ccccc1[N+](=O)[O-])c1nc(C2CC2)cs1` it was 11.6 µM (active).
For the molecule `Cc1ccc2nc(NC(=O)c3ccc(Cl)s3)sc2c1`, the “activity change, positive = activation” value is 12.4% (inactive).
On the same count and under the same terms, in the case of `Cn1c(=NC(=O)c2ccco2)sc2cccc(F)c21` it was 33.8% (inactive); in that of `COc1cccc(Oc2ccc(N)cn2)c1`, -16.6% (inactive); in that of `CCN(CC(=O)NCc1cccs1)c1ccc(S(=O)(=O)N2CCOCC2)cn1`, -11.2% (inactive).
The same measure, in the same setting: with `Cc1nn(-c2ccccc2)c(/N=C/c2ccccc2O)c1-c1ccccc1` the figure was -56.3% (inactive).
For the molecule `COc1ccc2nc(NC(=O)Nc3ccccc3OC)sc2c1`, the “activity change, positive = activation” value is -21.1% (inactive).
With `c1ccc2cc3c(NCCN4CCOCC4)ccnc3cc2c1`, the “activity change, positive = activation” value is -48.5% (inactive).
Turning to `O=C(Nc1ncc(Cc2ccccc2)s1)c1cccs1`, the “activity change, positive = activation” value was 50.1% (inactive).
Turning to `CS(=O)(=O)c1ccc2nc(NC(=O)CCNC(=O)c3ccccc3Cl)sc2c1`, the “activity change, positive = activation” value is 80.4% (inactive).
Same read-out and setting: with `Cc1ccccc1CSc1ncc(C#N)c(N)n1` the figure was 8.99% (inactive); with `Cc1ccc(C(=O)Nc2ccn(C)n2)cc1`, 1.22% (inactive); with `Cc1cccc(/C(N)=N/OC(=O)c2ccc3c(c2)OCO3)c1`, 57.1% (inactive).
The same measure, in the same setting: in the case of `NNC(=O)c1cccc(COc2ccc(Br)cc2)c1` it was 13.2% (inactive); in that of `O=C(NCCN1CCCCC1)Nc1cccc(C(F)(F)F)c1`, -5.59% (inactive); in that of `O=c1[nH]c2ccc(N/C(=N/S(=O)(=O)c3ccccc3)c3ccccc3)cc2[nH]1`, -30.8% (inactive).
Same read-out and setting: with `COc1cc(C(=O)NCC(=O)Nc2c(C)cccc2C)ccc1OCc1ccccc1` the figure was -7.54% (inactive); with `COc1cc(CNC2CCCCCCC2)c(Br)cc1OCCO`, 8.85% (inactive).
Regarding `Cc1cc(C(=O)N/N=C/c2cccn2C)n[nH]1`, the “activity change, positive = activation” value was -21.3% (inactive).
Same read-out and setting: with `COc1cc(C2=NOC(C(=O)NCc3ccc(F)cc3)C2)cc(OC)c1OC` (centres undefined) the figure was -22.3% (inactive).
